Tgondii IFNg: inhibitors of Toxoplasma gondii growth with IFN-gamma | 69,000 tested, 3.8% active | activity change, negative = inhibition, % (concentration not given with the values) | Toxoplasma gondii growth in IFN-gamma-treated host cells; stronger effect = lower value | AID 1259416; in the data active means activity change below about -70%, passing the limit was not always enough;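 further: host cells are HeLa cells infected with Toxoplasma gondii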
* = called active by the depositor; i = inactive. This excerpt belongs to a sample that is enriched for hits.

SMILES	Tgondii IFNg
CC(=O)CC/C=C(\C)CC/C=C(\C)CC/C=C(\C)CCC=C(C)C	-77*
COc1ccccc1-c1nc(Cn2nnc(C(=O)Nc3ccc(C)cc3Br)c2C)c(C)o1	59
CCN1C(=O)[C@H]2CN(C(C)=O)C[C@@H]2C12CCN(S(=O)(=O)Cc1ccccc1)CC2	0
NC(N)=N/N=C/c1ccc(OS(=O)(=O)c2ccccc2)cc1	-77*
CCN1C(=O)CCc2cc(NS(=O)(=O)c3cccc(F)c3)ccc21	194
COc1cc(CCc2cc(NC(=O)c3ccc(N4C[C@@H](C)N[C@@H](C)C4)cc3)n[nH]2)cc(OC)c1	-74*
Cc1ccc(-c2csc(-c3ccc(-c4csnn4)cc3)n2)cc1	171
COc1ccc(C)cc1NC(=O)Cn1c(=O)cc(-c2nc(C)no2)c2ccccc21	23
CCOc1ccc(NC(=O)C(=O)NCCc2sc(-c3ccccc3)nc2C)cc1	95
COc1ccc(CN2[C@@H]3CC[C@H]2CN(C)C(=O)C3)cc1Cn1cccn1	0
O=C(NCc1ccccn1)c1cc2n(n1)CCN(C(=O)c1cccc3c1OCC3)C2	-20
Cn1c(=O)c2c(nc(Oc3ccccc3Br)n2C)n(C)c1=O	-75*
O=C(NC1CCSC1=O)c1sc2ccccc2c1Cl (stereo not drawn)	29
S=C(NCC1CCCO1)N1CCN(Cc2ccc3c(c2)OCO3)CC1 (stereo not drawn)	-14
CN(Cc1cccnc1)C1CCN(C(=O)c2cccnc2)C(C(=O)O)C1 (stereo not drawn)	-5
COc1cc(Nc2nc(-c3nnc(-c4ccc(Cl)cc4)o3)nc3ccccc23)cc(OC)c1OC	450
COc1cccc(NC(=O)Cn2c(=O)ccc3cc(S(=O)(=O)N4CCCC4)ccc32)c1	-46
O=C(CC1SC(=Nc2ccccc2)NC1=O)Nc1ccccc1 (stereo not drawn)	-19
Cc1cc(-c2nccn2CCN2CCCC(C(N)=O)C2)oc1C (stereo not drawn)	5
COc1ncccc1NC(=O)c1cc(-c2cnc(N3CCCC3)nc2)cn1CC1CC1	-45
O=C(CC1CCc2ccccc21)NCCS(=O)(=O)N1CCCC1 (stereo not drawn)	-51
CCOc1ccc(C2c3[nH]c4ccccc4c3CCN2C(=O)c2ccc(F)cc2)cc1 (stereo not drawn)	-89*
Cc1cccnc1CN1CCN(Cc2[nH]c3ccc(Cl)cc3c2C)CC1	-52
CC(C)C(=O)NCCc1csc(C2CCN(C(=O)Nc3cccc(F)c3)CC2)n1	-57
Cc1cccc(-c2nc(CCNC(=O)c3ccco3)cs2)c1	497
SMILES	Tgondii IFNg
Cc1nc(CN2CCC3(CCN(Cc4cccn4C)C3)C2=O)cs1 (stereo not drawn)	-55
CCc1ccc(C(=O)Nc2ccc(-c3nc(Cn4cccn4)c(C)o3)cc2)cc1	-11
CN(CCNC(=O)Cn1c(=O)oc2ccc(Cl)cc21)c1ccccc1	-3
Cc1ccc(-c2nc(Cn3cnc4nc5c(cc4c3=O)CC(C)CC5)c(C)o2)cc1 (stereo not drawn)	-46
Cc1cccc(Nc2nc(C(=O)Nc3cccc(C)c3C)nc3ccccc23)c1	-40
Cc1ncc(-c2c(-c3ccccc3)ncn2CCNC(=O)c2ccncc2)s1	-2
O=S1(=O)CCN(Cc2ccc(NS(=O)(=O)c3ccc(Cl)cc3)cc2)CC1	-92*
CNCCCCc1cnc(C)c2[nH]c3ccccc3c12	-95*
Cc1oc(-c2ccc(C(=O)NCCc3cccs3)cc2)nc1CN1CCN(c2ccccc2)CC1	-32
COCC(=O)N[C@H]1CN(Cc2scnc2C)C[C@H]2CCCO[C@H]21	-81*
Cc1ccccc1-c1nc(CN(C)S(=O)(=O)c2ccccc2)c(C)o1	-1
Cc1cnc(N2CC[C@@H](OCC3CC3)[C@@H]2Cc2ccncc2)nc1	-5
CCOc1ccc(C2c3[nH]c4ccccc4c3CCN2C(=O)c2cccc(F)c2)cc1 (stereo not drawn)	-113*
COc1ccccc1/C=C/CN1CC2CCCN2C[C@H]1C (stereo partly drawn)	-79*
Cn1ccc(C(=O)NC2CCC23CCN(Cc2ccoc2)CC3)c1 (stereo not drawn)	3
Cc1nonc1CNC(=O)CC1CCNCC1	-23
COc1ccc(-c2cccc3c(C(N)=O)cccc23)cn1	14
c1ccc2c(-c3c[nH]c4ccccc34)c3ccccc3nc2c1	-86*
OC(C#CC(O)(c1ccccc1)c1ccccc1)(c1ccccc1)c1ccccc1	-93*
CC(C)c1cc(C(=O)NCc2cc(-c3ccco3)on2)n(C)n1	3
O=C(NCc1csc2ccc(Cl)cc12)c1cccnc1Oc1ccc(Cl)cc1	-61
COc1cc2ncnc(Nc3cccc(Br)c3)c2cc1OC	-79*
CCn1c(C2CCCN(C(=O)CSc3nncn3C)C2)nn(C)c1=O (stereo not drawn)	-27
CC(C)N1CCn2nc(C(=O)NCc3nnc(-c4ccccc4)o3)cc2C1	0
COc1cccc(C2CCCN2S(=O)(=O)N2CCc3ccccc3C2)c1 (stereo not drawn)	-6
SMILES	Tgondii IFNg
CC(C)(C)c1ccc(C(=O)/C=c2\[nH]c(=O)/c(=C\c3cccs3)s2)cc1	-102*
COc1cc(C(=O)NCCc2csc(-c3cccc(C)c3)n2)cc(OC)c1OC	i
CO[C@@H]1CC[C@@H]2[C@@H]1OCCN2C(=O)c1ccc2ccccc2c1	-10
Cc1ccc(C(=O)N2CCN(S(=O)(=O)c3cc4c5c(c3)CCC(=O)N5CCC4)CC2)cc1C	-45
CC1CC(N(C(=O)c2ccco2)c2ccccc2)c2ccccc2N1C(=O)c1ccco1 (stereo not drawn)	24
COc1ccccc1CNC(=O)c1c(O)c2cccnc2n(-c2cccc(F)c2)c1=O	234
O=C(c1cccs1)N1CCN(S(=O)(=O)c2ccc3ccccc3c2)CC1	-24
C[C@H](NC(=O)Cc1cc(F)cc(F)c1)C(=O)N[C@@H]1C(=O)N(C)c2ccccc2-c2ccccc21	-83*
CN(CCO)Cc1cccc(C(=O)Nc2cccc3c2CCC3)c1	-4
COc1ccc(N2CC(C(=O)NCc3ccccc3OC)CC2=O)cc1 (stereo not drawn)	11
CC1=C(C(=O)NCc2ccccc2Br)C2(CCN(S(C)(=O)=O)CC2)OC1=O	31
O=C(CSc1nc2ccccc2[nH]1)Nc1nc(-c2ccc(F)cc2)cs1	15
Cc1ccccc1CN(CCCn1ccnc1)Cc1n[nH]nc1-c1ccccc1	-45
Cc1ccc(NC(=O)N2CCC(c3nc(C(=O)N(C)C)c(C)o3)CC2)cc1	30

Screening data as filed in PubChem.
